# From PubChem BioAssay
# aSyn yeast inh: inhibitors of alpha-synuclein toxicity in yeast; Yeast expressing alpha-synuclein, growth rescue, BacTiter-Glo, 24 h; Potency, µM (highest dose often 46.1 µM), for the others: at the top dose growth rescue (activation), actives largely listed as activators; 0.14% of 370,000 active; AID 652106; further: % of control where 0% means no effect; nearly all actives have a fitted effect of over 65% in size
#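 Readout is rescue of growth in alpha-synuclein-expressing yeast, so inhibitors of toxicity appear as activators. Growth after 24 hr at 30 deg C in galactose medium is quantified by luminescence.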
# TDP-43 yeast inh: inhibitors of TDP-43 toxicity in yeast; Potency, µM (titrated, usually from 46.1 µM), for inactives: top-dose growth rescue (activation), usual class: activators; TDP-43 expressing yeast growth rescue, BacTiter-Glo, 24 h; 1.8% of 410,000 active; further: % of control where 0% means no effect; nearly all actives have a fitted effect of over 50% in size
#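 Growth rescue of TDP-43-toxic yeast measured as ATP luminescence (BacTiter-Glo). Cells grown to mid-log in raffinose, induced in galactose at OD600=0.02, exposed to compound 24 hr at 30 deg C.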
# MBNL1-CUG inh: blocks human MBNL1 binding to CUG repeat RNA. 0.036% of 280,000 active. TR-FRET MBNL1-His/biotin-(CUG)12 binding, 665/545 ratio. Q9NR56. Potency, µM (doses to about 57.5 µM), inactives show top-dose activity change, negative = inhibition, most hits filed as inhibitors; active means well fitted inhibition curve with a large enough effect in the signal ratio, with a control signal flat, not every such curve was filed as active; inconclusive means small, poorly fitted or top-dose-only effect, or effect the other way, or a change in a side signal; inactive means no such curve, though single readings can be large or run the other way; the % refers to the signal ratio; further: on the % scale 0 is the no-effect control and ±100 the full control effect
# Target sequence (Q9NR56 whole entry, looked up): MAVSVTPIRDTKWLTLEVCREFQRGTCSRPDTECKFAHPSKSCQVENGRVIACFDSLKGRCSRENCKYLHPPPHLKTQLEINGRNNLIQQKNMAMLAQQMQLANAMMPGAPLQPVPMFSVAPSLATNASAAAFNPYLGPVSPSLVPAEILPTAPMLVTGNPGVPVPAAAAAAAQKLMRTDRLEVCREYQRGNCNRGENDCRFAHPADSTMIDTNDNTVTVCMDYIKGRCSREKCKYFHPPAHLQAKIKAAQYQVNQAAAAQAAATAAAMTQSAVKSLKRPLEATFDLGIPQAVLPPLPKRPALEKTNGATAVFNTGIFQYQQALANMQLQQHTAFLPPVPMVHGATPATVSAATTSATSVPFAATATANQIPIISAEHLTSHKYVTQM
#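 Inhibition of protein-RNA binding appears as loss of TR-FRET between terbium anti-His antibody on MBNL1-His and streptavidin-XL665 on biotin-(CUG)12. Activity is normalized to buffer-only and uninhibited-complex controls.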
# Abeta yeast res: restores growth of yeast expressing A-beta42 peptide | yeast expressing A-beta42, growth rescue, OD600, 48 h; response scale: 0% DMSO, 100% iron-clioquinol control | Potency, µM (doses to about 46.1 µM), usual class: activators | 0.063% of 410,000 active; further: nearly all actives have a fitted effect of over 55% in size
#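 Growth rescue measured by 600 nm absorbance after 48 h yeast culture at 30 C with compound. Values normalized between DMSO and an equimolar ferric chloride plus clioquinol control.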
# FUS suppressor: suppressors of FUS proteinopathy in yeast | S. cerevisiae FUS-expressing, growth rescue, OD600, 24 h | Potency, µM (series often up to 76.6 µM), actives largely listed as activators | 0.24% of 390,000 active | AID 1347120;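 further: plate controls were DMSO vehicle for no effect and reference control for full effect; nearly all actives have a fitted effect of over 55% in size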
#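 Cultures pregrown in 2.5% raffinose medium are shifted to minimal medium containing 2% galactose to express toxic FUS. Compounds are tested at several concentrations. After 24hr at 30C, growth is quantified at 600 nm absorbance.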
# Glioma ERSR ind: induces the endoplasmic reticulum stress response in human glioma cells. AID 602332. U87-MG GRP78 promoter luciferase reporter, 16 h. Potency, µM, without a hit: at the highest dose activation, usual class: activators. 0.02% of 420,000 active; further: series mostly up to about 76 µM; % of control where 0% means no effect; nearly all actives have a fitted effect of over 35% in size
#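 ERSR induction read as luciferase luminescence (Bright-Glo, 10 min at room temperature) in stably transfected human U87-MG glioma cells exposed to compounds for 16 h, using GRP78 as sensor.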
# An asterisk follows results filed as active; i = inactive; ? = inconclusive; / = no result given; [ ] = remark or other dose. Only some compounds are listed: those with a hit (about 2% of all), similar ones and a draw of the others. Unless noted, the call rests on the fitted dose curve; in most records, active means well fitted curve in the direction sought with a large enough effect; inconclusive means small, poorly fitted or top-dose-only effect, or another doubt; inactive means no such curve, though single readings can be large; an effect the other way counts as inactive or inconclusive. Potency means the concentration at half of the fitted maximal effect.
SMILES,aSyn yeast inh,TDP-43 yeast inh,MBNL1-CUG inh,Abeta yeast res,FUS suppressor,Glioma ERSR ind
O=C(O)c1ccc(-c2ccc(O)c(F)c2)cc1,12%,16µM*,?,i,i,-1%
COc1cccc(CNS(=O)(=O)c2cc3[nH]c(=O)c(=O)[nH]c3cc2C)c1,/,20%,/,i,i,-1%
CC[C@@H]([C@H](C)O)n1ncn(-c2ccc(N3CCN(c4ccc(OCC5CO[C@@](Cn6cncn6)(c6ccc(F)cc6F)C5)cc4)CC3)cc2)c1=O (some centres not stated),/,/,/,/,/,-4%
Cc1cnc(-n2ncc(C(=O)NCCN3CCOCC3)c2C(C)C)nc1-c1ccc(F)cc1,/,/,/,/,/,4%
Cc1c(C(=O)NCC(C)(C)CN(C)C)cnn1-c1nccc(-c2ccccc2F)n1,/,/,/,/,/,0%
COc1ccccc1-c1noc2ncnc(Nc3cccc(C)c3C)c12,7%,18µM*,-6%,i,i,-4%
NC(=O)C1CCCN(Cc2ccc3c(c2)CN(Cc2ccccc2)CCO3)C1 (configuration not stated),/,/,/,/,/,-5%
C#CCOCCOCCOCCNc1nc(N2CCN(C(=O)CCCCCCCCCCNC(=O)Cn3cc(C[C@@H](C)O)nn3)CC2)nc(N2CCN(C(=O)CCCCCCCCCCNC(=O)[C@H](CCCCN)n3cc(C[C@@H](C)CC)nn3)CC2)n1,-52%,-5%,/,i,10µM*,-12%
Cc1cccnc1Nc1nc(-c2ccccc2)cs1,-42%,16µM*,0%,i,i,0%
Cc1ccc(-c2csc(N/N=C/c3ccco3)n2)cc1,-18%,7%,-9%,i,?,11%
COc1ccc(-n2c(CNC(=O)c3ccccc3C(F)(F)F)nnc2SC)cc1,/,/,/,/,/,0%
O=C(NCCc1csc(-c2ccc(F)cc2)n1)c1c(F)cccc1Cl,/,13µM*,/,i,i,-2%
O=C1N/C(=N\N=C\c2ccccn2)SC1Cc1cccc(SC(F)F)c1 (configuration not stated),5µM*,29%,-15%,?,/,-4%
COc1ccc(NC(=O)N(C)C[C@H]2Oc3c(NC(=O)c4nc5ccccc5s4)cccc3C(=O)N([C@@H](C)CO)C[C@H]2C)cc1,-7%,14%,/,i,16µM*,-2%
CCOC(=O)c1cnc(Nc2ccccc2)nc1C(F)(F)F,0%,18µM*,-10%,i,i,-1%
CCOc1ccc(C2=NNC(c3cccs3)=Nc3ccc(OC)cc32)cc1,-1%,-36%,?,i,18µM*,12%
CCOC(=O)[C@]12CCCCC/C=C\1N(CCc1ccc(Cl)cc1)C(=O)[C@H]2CC(=O)NCc1cccc(C(F)(F)F)c1,/,/,/,/,i,/
O=C1[C@H](Cc2ccccc2)NC/C=C\C[C@H](c2ccc(Cl)cc2)N1Cc1ccc(Cl)cc1,/,/,/,/,/,-2%
CCSC1=NCCN1C(=O)Cc1ccc(-c2ccccc2)cc1,5%,14µM*,-3%,i,i,2%
COc1ccc(C(=O)NC(=S)NNC(=O)c2cnccn2)cc1,?,?,-21%,i,i,1%
CCCn1c(NC(=O)c2cccc(C)c2C)nc2ccccc21,?,20µM*,-10%,i,i,2%
OC1(c2cccnc2)CCN(Cc2ccc3c(c2)CN(Cc2cccc4nccnc24)CCO3)CC1,/,/,/,/,/,-3%
COc1ccc(CCNC(=S)NC(=O)c2cccc([N+](=O)[O-])c2)cc1OC,-1%,13µM*,?,i,/,-5%
Cc1cccc(NC(=S)NC(=O)Cc2ccccc2)c1C,15%,?,-7%,7.9µM*,i,4%
COc1ccc(NC(=S)NNC(=O)C2CC2c2ccc(C)cc2)cc1 (configuration not stated),4%,?,-12%[11.5 µM],i,/,-6%
SMILES,aSyn yeast inh,TDP-43 yeast inh,MBNL1-CUG inh,Abeta yeast res,FUS suppressor,Glioma ERSR ind
CCC(C)c1ccc(NC(=O)c2c([N+](=O)[O-])cnn2CC)cc1 (configuration not stated),17%,20µM*,?,i,i,2%
Cc1cccc(C)c1N(CCCc1cccnc1)C(=O)[C@@H](C)N,/,/,/,/,/,-2%
O=C(c1ccc(N2CCCC2=O)cc1)N1CCN(c2ccc(Cl)cc2)CC1,9%,?,5%,i,i,4%
CC(C)NC(=S)N/N=C/c1cc(Br)ccc1O,18µM*,?,/,?,i,-5%
C=CCNC(=O)/C(C#N)=C/c1cc(Br)ccc1OC,-1%,11µM*,0%,i,i,16%
Cc1cc2c(c(-c3ccc(Cl)cc3)c1)OC(CNC(=O)CCC(=O)N(C)C)C2 (configuration not stated),/,/,/,/,/,0%
COCC(=O)Nc1cc(C(=O)N[C@H]2CCCCNC2=O)c2c(c1)nc(-c1ccncc1)n2C,/,/,/,/,/,-2%
CC(C)OC(=O)CC(=O)c1sc2nc3c(cc2c1N)CN(C)CC3,-2%,8%,?,i,13µM*,-8%
Cc1ccc(-c2nc3ccc(C)cn3c2Cc2cccc(Cl)c2)cc1,-1%,21%,/,i,i,/
COc1ccc(OC)c(-c2cc(Cl)c3c(c2)CC(CNC(=O)/C=C/c2ccccn2)O3)c1 (configuration not stated),/,/,/,/,/,1%
O=C(CCn1nnc(-c2cccs2)n1)NCc1ccco1,/,/,/,/,i,/
CC1CCCN(c2c(S(=O)(=O)c3ccccc3)cnc3ccc(Cl)cc23)C1 (configuration not stated),/,-29%,/,i,i,-2%
COc1ccc(-c2ccnc3c(Br)c(C)nn23)cc1,0%[1.84 µM],11µM*,/,i,i,1%
Cc1ccc(-n2c(C3CC3c3ccc(Cl)cc3)n[nH]c2=S)cc1 (configuration not stated),-1%,-19%,3%,i,i,1%
CCOc1ccc(N(CC(=O)Nc2c(C)n(C)n(-c3ccccc3)c2=O)S(=O)(=O)c2cccc3cccnc23)cc1,/,/,/,/,i,/
CCOc1ccc(-n2c(SCC(=O)Nc3ccc(S(=O)(=O)Nc4cc(C)nc(C)n4)cc3)nnc2-c2ccco2)cc1,/,/,/,/,i,/
COc1ccccc1C(=O)OCc1c(-c2ccccc2)ncc2ccccc12,30%,25µM*,/,i,?,0%
